Vaccinia mCherry = inhibitors of vaccinia virus infection (mCherry reporter signal); Vaccinia virus mCherry reporter infection, fluorescence; Potency, µM (top dose mostly 36.5 µM), inactives show at the top dose activity change, negative = inhibition, most hits filed as inhibitors; 310,000 tested, 0.63% active; AID 720579; calls by dose curve; tested in A549 cells; also: potency is read from the fitted curve at half-maximal effect; nearly all actives have a fitted effect of over 35% in size
Marburg entry inh = Marburg virus entry inhibition; AID 540276; Marburg virus pseudotyped entry inhibition, cell reporter; 300,000 tested, 1.8% active; Potency, µM (doses to about 37.8 µM), inactives show at the top dose activity change, negative = inhibition, usual class: inhibitors; calls by dose curve; tested in HEK293 cells; also: potency is read from the fitted curve at half-maximal effect
Vaccinia Venus = vaccinia inhibition (Venus reporter). Vaccinia virus Venus reporter expression, fluorescence. Potency, µM (top dose mostly 36.5 µM), for the others: at the top dose activity change, negative = inhibition, most hits filed as inhibitors. 330,000 tested, 0.46% active. AID 720580; calls by dose curve; tested in A549 cells; also: potency is read from the fitted curve at half-maximal effect; nearly all actives have a fitted effect of over 30% in size
HCMV inh = inhibitors of human cytomegalovirus; 410,000 tested, 4.5% active; activity change, negative = inhibition, % at 57.5 µM; HFF cells, HCMV-luciferase reporter, 72 h; stronger effect = lower value; in the data active = activity change below about -60%; inconclusive = no clear call, values can overlap the other calls; inactive = above about -39%
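Inhibition of viral replication was scored as loss of reporter luminescence in HFFs infected with HCMV-luciferase (MOI 1 PFU/cell) for 72 h; compounds tested at 2 doses, normalized to buffer and Salinomycin controls.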
FMDV inh = blocks foot and mouth disease virus; Potency, µM (titrated, usually from 57.9 µM), without a hit: at the top dose activity change, negative = inhibition, usual class: inhibitors; 410,000 tested, 1.2% active; FMDV antiviral cell-based qHTS; calls by dose curve; tested in HEK293T cells; also: read-out not given here; potency is read from the fitted curve at half-maximal effect; nearly all actives have a fitted effect of over 45% in size
LASV entry inh = Lassa virus entry inhibition. Lassa virus pseudotype entry inhibition, cell reporter. Potency, µM (top dose mostly 37.9 µM), without a hit: top-dose activity change, negative = inhibition, hits mostly inhibitors. 300,000 tested, 1.2% active; calls by dose curve; tested in HEK293 cells; also: potency is read from the fitted curve at half-maximal effect; nearly all actives have a fitted effect of over 50% in size
An asterisk follows results filed as active; i = inactive; ? = inconclusive; / = no result shown; [ ] = remark or other dose. An excerpt weighted towards active compounds, which were near 6.5% of everything screened. % is scaled to controls: 0 for no effect and ±100 for the full control effect.

SMILES	Vaccinia mCherry	Marburg entry inh	Vaccinia Venus	HCMV inh	FMDV inh	LASV entry inh
Oc1cccc2cccnc12	-15%	/	-12%	/	-7%	/
COc1ccccc1NC(=O)c1oc2ccccc2c1NC(=O)Cc1cccs1	?	-8%[46.1 µM]	?	18	?	-14%[46.1 µM]
Cc1ccccc1-n1c(SCC(=O)N/N=C/c2c(C)nn(-c3ccccc3)c2C)nc2ccccc2c1=O	-27%	7.3µM*	?	0	-23%	?
CCOc1ccc(S(=O)(=O)n2cnc3cc(C)c(C)cc32)cc1	?	21µM*	?	-86*	?	?
COc1ccc([C@]23Cc4cc(C#N)ccc4[C@H](O2)c2c(cc(-c4ccccc4)oc2=O)O3)cc1	/	7%[14.2 µM]	/	/	/	/
CC1CCN(CCCNC(=O)c2ccc3c(Cl)c4c(nc3c2)CCCC4)CC1	-16%	10µM*	0%	?	-26%	?
Cn1c2c(c(=O)[nH]c1=O)C(c1cccc(O)c1)C1=C(N2)c2ccccc2C1=O (configuration not stated)	?	?	-24%	-100*	?	?
CC(C)c1c(C(=O)N(C)CC2CCCN(C)C2)cnn1-c1nccc(-c2cccs2)n1 (configuration not stated)	-20%	/	-16%	/	9%	/
CCN(c1ccc(Cl)cc1)S(=O)(=O)c1nnc(NC(=O)c2ccccc2C)s1	-23%	/	-15%	27	-23%	?
CCc1cccc(CC)c1N1C(=O)C2=C(SCCCS2)C1=O	-9%	/	-13%	?	?	/
S=c1[nH]cnc2scc(-c3ccc(Br)cc3)c12	-8%	?	-25%	-87*	-20%	-29%[46.1 µM]
Cc1cc(C(=O)NCc2ccccc2)c2c(C)nn(-c3cccc(F)c3)c2n1	-10%	/	-19%	-8	0%	2%[46.1 µM]
COc1ccc(-c2nnc(SCCOc3ccccc3C)o2)cc1OC	-22%	?	-9%	5	-11%	2%[46.1 µM]
CN(Cc1ccccc1)C(=O)c1c[nH]c2ccc(S(=O)(=O)Nc3ccccc3F)cc2c1=O	-2%	17%[46.1 µM]	-12%	-2	13%	8%[46.1 µM]
NC(=Nc1ccccc1)NN=Cc1c[nH]c2ccccc12	0%	?	?	-85*	?	-20%
COc1cccc(-c2cnc3c(NC=O)cc(-c4ccc(OC)cc4OC)cn23)c1	?	/	?	-92*	?	/
N#C[C@@H](c1ccccc1)C1CCN(C(=O)c2ccco2)CC1	/	/	/	9	/	/
O=C(Cn1cc(C(F)(F)F)ccc1=O)N/N=C/c1ccccc1O	16µM*	/	-25%	-21	2%	/
COc1ccc(CNc2ncnc3nc[nH]c23)cc1OC	-11%	/	-11%	/	/	/
O=C(C1CCC1)N1CCN(S(=O)(=O)c2ccc(F)cc2)CC1	-14%	17%	-7%	2	-17%	-1%
Cc1ccc(N2CC(NC(=O)c3ccc(S(=O)(=O)N4CCCC4)cc3)CC2=O)cc1C (configuration not stated)	1%[7.34 µM]	/	-1%[7.34 µM]	-29	-19%	7%[46.1 µM]
COC(=O)C/C=C/C(C)C(OC)c1ccccc1Br (configuration not stated)	/	-11%[14.2 µM]	/	/	/	/
COC(=O)[C@H]1O[C@@H](c2c(OC)c(OC)c(C)c(OC)c2OC)[C@H](C)[C@@H](O)[C@@H]1C	/	6%[14.2 µM]	/	/	/	/
COc1ccc(C(=O)NCc2oc(-c3ccccc3)cc2C(=O)O)cc1	-22%[1.46 µM]	2%	-5%	-86*	7%	-1%
COc1ccccc1-c1cc(C(F)(F)F)nc(S(=O)(=O)CCCC(=O)Nc2cc(Br)ccc2O)n1	-12%	?	-5%	55	18%	7%[46.1 µM]
SMILES	Vaccinia mCherry	Marburg entry inh	Vaccinia Venus	HCMV inh	FMDV inh	LASV entry inh
COc1ccc2c(O)c(-c3c(C)cc(C)cc3C)c(=O)[nH]c2c1	-17%	1%[14.2 µM]	4%	-63*	-17%	-7%
COc1cc([C@H]2NC(=O)C[C@H]2C(=O)OCc2ccccc2)ccc1OC(C)C	/	/	/	-15	/	/
O=C(CCl)N(c1ccccc1)c1c[nH]c2ccccc12	?	?	?	-103*	?	?
C[N+]1(CC(=O)c2ccc(-c3ccccc3)cc2)CCOCC1	i	/	-11%	/	/	/
COc1ccc(C2=C(C(C)=O)Sc3nnc(-c4ccc(C)cc4)n3N2C(C)=O)cc1OC	?	/	?	-99*	-29%	?
Cc1nn(-c2ccccc2)c(C)c1/C=N/NC(=O)CSc1nc2ccccc2c(=O)n1-c1ccc(Br)cc1	-1%	?	-24%	-8	-7%	-25%
COc1ccc2cc3c(N)nn(C(=O)c4cccc(F)c4)c3nc2c1	/	/	/	-81*	21%	/
CCCCn1c(O)c(C(=O)/C=C/c2ccc3c(c2)OCO3)c(=O)[nH]c1=O	?	-5%[46.1 µM]	-11%[7.34 µM]	-23	?	?
O=C(CCl)N=c1sccn1Cc1ccccc1Cl	i	?	-17%	-91*	?	?
CN1CCN(c2ccc(-c3cc(NC=O)c4ncc(-c5ccc(F)c(Cl)c5)n4c3)cc2)CC1	?	/	-18%	-92*	14%	/
CC(C)NC(=O)N(C)C[C@H]1Oc2c(NC(=O)Cc3ccccc3)cccc2C(=O)N([C@H](C)CO)C[C@@H]1C	i	/	-16%	4	73%	/
Cc1ccc(NC(=O)c2ccc(C)c(S(=O)(=O)N3CCCCCC3)c2)cc1	-1%	/	-13%	?	-18%	?
CN(c1cccc(NC(=O)CN(c2ccc(C34CC5CC(CC(C5)C3)C4)cc2)S(C)(=O)=O)c1)S(C)(=O)=O	?	18µM*	?	/	/	7.3µM*
COc1ccc(CNCc2c(O)c(Cl)cc3c(C)c(C)c(=O)oc23)c(OC)c1	-14%	-17%	-6%	-70*	-13%	12%
Cc1ccc(C(=O)Nc2ccc3ccccc3n2)cc1	-7%	?	-10%	-102*	-2%	?
Cc1cc(C)cc(-n2cnc3cc(C(=O)NCCc4ccccc4)ccc32)c1	-24%	/	-24%	-99*	24%	3%[46.1 µM]
O=C(CSc1nc(-c2cccs2)cc(C(F)(F)F)n1)NCc1ccco1	-24%	-3%	-19%	-75*	/	-21%

Source: PubChem (National Center for Advancing Translational Sciences (NCATS))
